Data: PubChem BioAssay AID2284363 (EPA ToxCast)
The source made the active and inactive calls. Rule for the calls: active = hit-call score of the fitted dose curve at least 0.9, where 1 is the maximum; inactive = score below 0.9.

Target: Nuclear factor erythroid 2-related factor 2 (Homo sapiens) (UniProt Q16236)
Assay: ERF_US_NR_hNFE2L2: Eurofins (ERF) Cell Based Nuclear Translocation LeadHunter Assay for human Transcription Factor Keap1-Nrf2 Agonism
Protocol: ERF_US_NR_hNFE2L2 is a cell-based, single-readout assay that uses extracted gene-proteins in a cell-line assay. Measurements were taken 6 hours after chemical dosing in a 384-well plate. See Keap1-Nrf2 Human Transcription Factor Cell Based Agonist Nuclear Translocation Assay, DiscoverX.ERF_US_NR_hNFE2L2 is an assay component calculated from the ERF_US_NR_hNFE2L2 assay. It is designed to measure protein fragment complementation using a type of binding reporter as detected by chemiluminescence with fluorimetry technology.Data from the assay component ERF_US_NR_hNFE2L2 was analyzed at the assay endpoint, ERF_US_NR_hNFE2L2, in the positive analysis fitting direction relative to DMSO as the negative control and baseline of activity. Using a type of binding reporter, gain-of-signal activity can be used to understand changes in binding as they relate to gene NFE2L2. To generalize the intended target to other relatable targets, this assay endpoint is annotated to the dna binding intended target family, where the subfamily is basic leucine zipper.
Cells were seeded in a total volume of 20 uL into white walled, 384-well microplates and incubated at 37C overnight prior to testing.For agonist determination, cells were incubated with sample to induce response. […] The results are expressed as a percent efficacy relative to the maximum response of the control ligand.

Nuclear factor erythroid 2-related factor 2 (Homo sapiens), sequence (Q16236 whole entry, looked up): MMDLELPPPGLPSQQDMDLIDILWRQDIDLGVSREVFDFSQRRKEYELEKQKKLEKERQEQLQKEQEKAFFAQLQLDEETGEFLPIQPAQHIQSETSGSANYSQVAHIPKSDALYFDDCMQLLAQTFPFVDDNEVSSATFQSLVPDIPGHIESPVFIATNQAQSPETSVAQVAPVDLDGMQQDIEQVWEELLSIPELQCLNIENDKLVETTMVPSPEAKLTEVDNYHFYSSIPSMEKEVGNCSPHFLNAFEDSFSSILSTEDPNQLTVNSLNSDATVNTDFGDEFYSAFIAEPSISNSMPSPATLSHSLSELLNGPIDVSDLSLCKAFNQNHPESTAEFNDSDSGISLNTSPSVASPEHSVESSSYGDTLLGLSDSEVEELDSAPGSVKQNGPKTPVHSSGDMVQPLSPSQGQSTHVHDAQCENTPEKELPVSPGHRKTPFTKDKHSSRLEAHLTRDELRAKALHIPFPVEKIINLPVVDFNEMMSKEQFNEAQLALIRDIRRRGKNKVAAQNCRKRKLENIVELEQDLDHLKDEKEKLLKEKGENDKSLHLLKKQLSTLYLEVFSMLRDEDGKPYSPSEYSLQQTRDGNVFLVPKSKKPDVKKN

Row | Compound | AC50 | outcome
1 | CC(C)(C)c1cc(O)ccc1O | 12.2 µM (active) | 
2 | CCNS(=O)(=O)C(F)(F)C(F)(F)C(F)(F)C(F)(F)C(F)(F)C(F)(F)C(F)(F)C(F)(F)F |  | inactive
